Measured values published in ChEMBL document CHEMBL5308504, “Tm Shift (DSF) assay results for EUbOPEN Chemogenomics Library” (2023).
Several values for one entry are separate records, joined by “and”; a condition that tells them apart may be missing. Equal values may be shown once.

How the values were obtained:
[1] = target: Bromodomain-containing protein 4 (Homo sapiens) (UniProt O60885); details: Compound concentration 20.0 uM, Protein concentration 2.0 uM, Result type QC Liability
[2] = target: T1, Transcription intermediary factor 1-alpha (Homo sapiens) (UniProt O15164); details: Compound concentration 20.0 uM, Protein concentration 2.0 uM, Result type QC Liability
T1 sequence (whole entry): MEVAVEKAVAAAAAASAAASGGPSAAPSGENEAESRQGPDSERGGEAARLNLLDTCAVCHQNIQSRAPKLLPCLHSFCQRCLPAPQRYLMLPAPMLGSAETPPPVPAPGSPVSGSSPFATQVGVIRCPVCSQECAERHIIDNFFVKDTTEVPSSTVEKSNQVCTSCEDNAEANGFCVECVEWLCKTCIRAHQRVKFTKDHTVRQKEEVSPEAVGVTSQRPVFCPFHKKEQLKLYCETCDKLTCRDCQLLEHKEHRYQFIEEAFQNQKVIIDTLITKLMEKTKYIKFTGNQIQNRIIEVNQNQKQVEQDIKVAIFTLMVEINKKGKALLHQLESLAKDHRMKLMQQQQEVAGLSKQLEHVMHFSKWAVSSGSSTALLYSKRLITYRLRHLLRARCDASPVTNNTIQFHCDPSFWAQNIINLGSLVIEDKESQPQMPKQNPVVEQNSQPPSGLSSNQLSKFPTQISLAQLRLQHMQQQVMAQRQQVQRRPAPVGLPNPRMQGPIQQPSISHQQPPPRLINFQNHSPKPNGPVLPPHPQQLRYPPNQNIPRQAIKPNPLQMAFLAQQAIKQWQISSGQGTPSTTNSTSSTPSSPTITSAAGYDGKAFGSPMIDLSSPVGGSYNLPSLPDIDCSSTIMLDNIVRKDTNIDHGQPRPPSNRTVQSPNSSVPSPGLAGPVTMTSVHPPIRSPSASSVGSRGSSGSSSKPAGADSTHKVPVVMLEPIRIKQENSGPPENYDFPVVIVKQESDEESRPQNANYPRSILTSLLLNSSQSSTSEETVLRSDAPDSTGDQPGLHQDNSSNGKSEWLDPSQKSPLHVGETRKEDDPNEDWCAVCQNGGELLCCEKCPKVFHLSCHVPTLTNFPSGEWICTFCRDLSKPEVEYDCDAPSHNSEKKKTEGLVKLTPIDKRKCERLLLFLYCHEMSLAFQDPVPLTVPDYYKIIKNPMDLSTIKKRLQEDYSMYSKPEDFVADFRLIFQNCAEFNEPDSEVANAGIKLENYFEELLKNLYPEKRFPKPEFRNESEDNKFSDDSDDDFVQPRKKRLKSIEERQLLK

SMILES | ΔTm [1] [°C] | ΔTm [2]
CCOC(=O)Nc1ccc2c(c1)N(C(=O)CN(CC)CC)c1ccccc1CC2 | -1.53 | -1.69 °C
CCCN1C(=O)c2ccc(Cl)cc2Nc2ncccc21 | 0.34 | 0.51 °C
COc1ccc2c(O[C@@H]3C[C@H]4C(=O)N[C@]5(C(=O)O)CC5/C=C\CCCCC[C@H](NC(=O)OC5CCCC5)C(=O)N4C3)cc(-c3csc(NC(=O)C(C)C)n3)nc2c1C (stereo not given in full) | – | 0.14 °C [middle of 4 runs]
Cc1ccc(-n2nc(C(C)(C)C)cc2NC(=O)Nc2ccccc2F)cc1 | -1.72 | -1.64 °C
N=C(N)Nc1cc(C2CCNCC2)cc(C(F)(F)F)c1 | -0.1 | 0.35 °C
CCCCC[C@H](O)/C=C/[C@H]1[C@H](O)CC(=O)[C@@H]1CCCCCCC(=O)O | -1.54 | 0.28 °C
O=C(N[C@H](Cc1ccccc1)C(=O)O)c1cccc(OCc2cccnc2)c1 | -1.53 | -0.73 °C
C[C@@H](Oc1cc(-n2cnc3ccc(OC4CCN(C)CC4)cc32)sc1C(N)=O)c1ccccc1Cl | -2.01 | -2.55 °C
CC1(C)C[C@@H]1C(=O)N/C(=C\CCCCSC[C@H](N)C(=O)O)C(=O)O | -2.05 | -0.56 °C
O=C(O)c1ccc(CN2C[C@@H]3C[C@H]2CN3Cc2ccc(Oc3ccc(-c4ncco4)cc3)cc2)cc1 | -2.1 | -1.06 °C
CC(=O)c1c(C)c2cnc(Nc3ccn(C)n3)nc2n(C2CCCC2)c1=O | -0.76 | -2.16 °C
O=C(Nc1ccc(N2CCC(C(=O)N3CCOCC3)CC2)cc1)c1cnc(Oc2ccccc2)nc1 | -0.8 | -0.59 °C
CC(C)(C)c1cnc(CSc2cnc(NC(=O)C3CCNCC3)s2)o1 | 0.24 | -1.61 °C
CCC(C)(C)CC[C@H](NC(=O)N1CCOCC1)C(=O)NC1(C#N)CCN(C)CC1 | -0.41 | 0.53 °C
COCc1nc2cnc3cc(-c4c(C)noc4C)c(OC[C@H]4CCNC4)cc3c2n1[C@H](C)c1ccccc1 | – | -1.74 °C
O=C(O)CCCN1CCC[C@H]1COc1ccc(Oc2ccc(Cl)cc2)cc1 | -2.86 | -0.92 °C
O=C(O)c1cc2cc(Cc3cccnc3)ccc2o1 | -1.5 | -0.74 °C
CNC(=O)c1cc(C(=O)N[C@H]2[C@@H]3COC[C@@H]32)cc2c1O[C@@H](CF)[C@@H]2c1ccccc1 | – | -2.85 °C
COc1ccccc1S(=O)(=O)Nc1ccc2c(c1)CN(C)C(=O)N2 | – | -1.03 °C

SMILES | ΔTm [1] [°C] | ΔTm [2]
Fc1ccc(-c2nc(-c3c(F)cccc3F)[nH]c2-c2ccncc2)cc1 | 0.95 | -2.15 °C
NC(=O)c1ccccc1Nc1nc(-c2ccc(N3CCOCC3)cc2)cc2ncccc12 | -2.32 | -2.3 °C
CCS(=O)(=O)c1ccc(OC)c(Nc2ncc(-c3cccc(F)c3)o2)c1 | -2.4 | -1.42 °C
CC(C)c1nc2c(c3c1[C@H](c1ccc(C(F)(F)F)cc1)OC31CCOCC1)[C@H](O)CC(C)(C)C2 | -0.03 | 0.26 °C
Cc1nc2c(cc1F)c(-c1nnc3c(n1)NC(=O)C3(C)C)nn2Cc1cccc(F)c1F | -0.37 | 0.14 °C
CNC(=O)c1cc(C(=O)N[C@H]2[C@@H]3COC[C@@H]32)cc2c1O[C@H](CF)[C@H]2c1ccccc1 | – | -2.73 °C
N#CC[C@H](C1CCCC1)n1cc(-c2ncnc3[nH]ccc23)cn1 | -0.65 | -1.72 °C
COc1ccc(CC[C@@H](OC(=O)[C@H]2CCCCN2C(=O)[C@@H](c2cc(OC)c(OC)c(OC)c2)C2CCCCC2)c2cccc(OCCN3CCOCC3)c2)cc1OC | -4.83 | -1.63 °C
O=C(Nc1ccnc(NC(=O)C2CC2)c1)c1c(Cl)cccc1Cl | -1.81 | -3.69 °C
CO[C@H]1C[C@@H]2CC[C@@H](C)[C@@](O)(O2)C(=O)C(=O)N2CCCC[C@H]2C(=O)O[C@H]([C@H](C)C[C@@H]2CC[C@@H](O)[C@H](OC)C2)CC(=O)[C@H](C)/C=C(\C)[C@@H](O)[C@@H](OC)C(=O)[C@H](C)C[C@H](C)/C=C/C=C/C=C/1C | -2.02 | -0.81 °C
CCCc1c(OCCCOc2ccc(OCC(=O)O)cc2)ccc(C(C)=O)c1O | -2.92 | -1.6 °C
Nc1c(CC(=O)O)cccc1C(=O)c1ccc(Br)cc1 | -0.6 | -0.77 °C
Cc1sc(C(=O)c2cncnc2N[C@@H]2C[C@H](COS(N)(=O)=O)[C@@H](O)C2)cc1[C@@H]1NCCc2ccc(Cl)cc21 | -4.45 | -0.84 °C
Cn1nccc1-c1ccc(Sc2cccc(C3(C(N)=O)CCOCC3)c2)cc1 | -0.19 | 0.56 °C
Cc1ccc(NS(=O)(=O)c2ccc3c(c2)C2C=CCC2C(c2ccc(C(=O)O)cc2)N3)cc1C (stereo not given) | -2.09 | -2.63 °C
O=c1[nH]c(CS[C@H]2CC[C@H](O)CC2)nc2cc(OCC3CC3)cc(F)c12 | -0.97 | -3.28 °C
O=S(=O)(Nc1ccc(C(O)(C(F)(F)F)C(F)(F)F)cc1)c1cccs1 | -2.9 | -0.69 °C
CCNC(=O)c1ccc2c(c1)NC(=O)/C2=C(\Nc1ccc(CN(C)C)cc1)c1ccccc1 | – | 0.37 °C and -3.62 °C
O=C(Cc1ccccc1)Nc1nnc(N2C[C@H]3C[C@@H]2CN3c2cccnn2)s1 | -1.06 | -2.54 °C
